Experimental findings from publication PMC11006913 are described below.

Common to all, as to assay: PBM; 200 nM protein, PBS
What all share (details): dsDNA, one strand shown

Test [1] deals with SHOX (Homo sapiens, UniProt O15266 103-189).
The target of test [2] is T1, VENTX (Homo sapiens, UniProt O95231 78-163, R121Q).
T1 sequence: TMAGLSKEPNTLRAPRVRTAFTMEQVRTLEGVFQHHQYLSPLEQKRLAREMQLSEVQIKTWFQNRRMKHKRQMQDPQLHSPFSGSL

The target in test [3] is HOXB9 (Homo sapiens, UniProt P17482 171-250, T197M).
Sequence of HOXB9 (Homo sapiens, UniProt P17482 171-250, T197M) (P17482 171-250 T197M): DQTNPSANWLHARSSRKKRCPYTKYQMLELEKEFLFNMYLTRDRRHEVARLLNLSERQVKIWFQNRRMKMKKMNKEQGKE
The target of test [4] is T2, VENTX (Homo sapiens, UniProt O95231 78-163).
T2 sequence: T1 sequence with Q44R

Test [5] concerns the target T3, VENTX (Homo sapiens, UniProt O95231 78-163, Y115F).
T3 sequence: T1 sequence with Y38F, Q44R

Test [6] addresses HOXB9 (Homo sapiens, UniProt P17482 171-250).
Test [7] deals with SHOX (Homo sapiens, UniProt O15266 103-189, R173C).
Sequence of SHOX (Homo sapiens, UniProt O15266 103-189, R173C) (O15266 103-189 R173C): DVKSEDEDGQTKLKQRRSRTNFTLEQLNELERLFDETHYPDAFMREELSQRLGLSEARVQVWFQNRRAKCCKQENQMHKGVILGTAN
Test [8] deals with PROP1 (Homo sapiens, UniProt O75360 56-141).
Sequence of PROP1 (Homo sapiens, UniProt O75360 56-141) (O75360 56-141): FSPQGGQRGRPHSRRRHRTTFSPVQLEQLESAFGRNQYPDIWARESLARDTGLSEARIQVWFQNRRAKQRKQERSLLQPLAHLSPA
Test [9] deals with PROP1 (Homo sapiens, UniProt O75360 56-141, R99H).
Sequence of PROP1 (Homo sapiens, UniProt O75360 56-141, R99H) (O75360 56-141 R99H): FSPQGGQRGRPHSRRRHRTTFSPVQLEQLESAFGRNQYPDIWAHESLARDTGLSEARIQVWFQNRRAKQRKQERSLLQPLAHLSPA
The target in test [10] is HOXB9 (Homo sapiens, UniProt P17482 171-250, R186Q).
Sequence of HOXB9 (Homo sapiens, UniProt P17482 171-250, R186Q) (P17482 171-250 R186Q): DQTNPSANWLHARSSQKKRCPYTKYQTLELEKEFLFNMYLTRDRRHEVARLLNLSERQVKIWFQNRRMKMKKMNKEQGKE
Test [11] addresses PROP1 (Homo sapiens, UniProt O75360 56-141, F88S).
Test [12] deals with HOXA4 (Homo sapiens, UniProt Q00056 201-287, W262R).
Sequence of HOXA4 (Homo sapiens, UniProt Q00056 201-287, W262R) (Q00056 201-287 W262R): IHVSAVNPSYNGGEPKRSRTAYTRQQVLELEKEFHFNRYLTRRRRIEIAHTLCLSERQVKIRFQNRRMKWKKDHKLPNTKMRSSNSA
Test [13] addresses HOXA4 (Homo sapiens, UniProt Q00056 201-287, R217L).
In test [14] the target is HOXA4 (Homo sapiens, UniProt Q00056 201-287).
Sequence of HOXA4 (Homo sapiens, UniProt Q00056 201-287) (Q00056 201-287): as the sequence (Q00056 201-287 W262R) above, with R62W counted along it
The target in test [15] is HOXA4 (Homo sapiens, UniProt Q00056 201-287, W262F).
Sequence of HOXA4 (Homo sapiens, UniProt Q00056 201-287, W262F) (Q00056 201-287 W262F): as the sequence (Q00056 201-287 W262R) above, with R62F counted along it
Test [16] concerns the target CRX (Homo sapiens, UniProt O43186 26-111).
The target of test [17] is CRX (Homo sapiens, UniProt O43186 26-111, E42D).
Sequence of CRX (Homo sapiens, UniProt O43186 26-111, E42D) (O43186 26-111 E42D): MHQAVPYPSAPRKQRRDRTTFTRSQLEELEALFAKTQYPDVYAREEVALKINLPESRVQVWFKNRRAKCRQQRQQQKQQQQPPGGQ
For test [18], the target named is CRX (Homo sapiens, UniProt O43186 26-111, R41L).
Sequence of CRX (Homo sapiens, UniProt O43186 26-111, R41L) (O43186 26-111 R41L): as the sequence (O43186 26-111 E42D) above, with R16L, D17E counted along it
In test [19] the target is HOXB6 (Homo sapiens, UniProt P17509 132-218, K202E).
Sequence of HOXB6 (Homo sapiens, UniProt P17509 132-218, K202E) (P17509 132-218 K202E): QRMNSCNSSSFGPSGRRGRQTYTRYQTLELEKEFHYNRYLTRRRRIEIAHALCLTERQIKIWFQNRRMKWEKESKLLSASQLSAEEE
Test [20] has as its target HOXB6 (Homo sapiens, UniProt P17509 132-218).
For the next test, the target named is PITX2 (Homo sapiens, UniProt Q99697 72-157).
Test [21] deals with T4, SIX6 (Homo sapiens, UniProt O95475 114-200, L167I).
T4 sequence: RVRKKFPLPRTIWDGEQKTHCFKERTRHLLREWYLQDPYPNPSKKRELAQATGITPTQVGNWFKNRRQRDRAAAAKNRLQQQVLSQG

Test [22] concerns the target T5, SIX6 (Homo sapiens, UniProt O95475 114-200, L143V).
T5 sequence: T4 sequence with L30V, I54L

Test [23] addresses T6, SIX6 (Homo sapiens, UniProt O95475 114-200, H141N).
T6 sequence: T4 sequence with H28N, I54L

Test [24] addresses T7, SIX6 (Homo sapiens, UniProt O95475 114-200, T165P).
T7 sequence: T4 sequence with T52P, I54L

Test [25] addresses T8, SIX6 (Homo sapiens, UniProt O95475 114-200, L167M).
T8 sequence: T4 sequence with I54M

In test [26] the target is T9, SIX6 (Homo sapiens, UniProt O95475 114-200, L143M).
T9 sequence: T4 sequence with L30M, I54L

In test [27] the target is T10, SIX6 (Homo sapiens, UniProt O95475 114-200, L143I).
T10 sequence: T4 sequence with L30I, I54L

Test [28] concerns the target T11, SIX6 (Homo sapiens, UniProt O95475 114-200, T165G).
T11 sequence: T4 sequence with T52G, I54L

The target in test [29] is T12, SIX6 (Homo sapiens, UniProt O95475 114-200, T139Q).
T12 sequence: T4 sequence with T26Q, I54L

The target in test [30] is T13, SIX6 (Homo sapiens, UniProt O95475 114-200, T165A).
T13 sequence: T4 sequence with T52A, I54L

Test [31] concerns the target T14, SIX6 (Homo sapiens, UniProt O95475 114-200, L167V).
T14 sequence: T4 sequence with I54V

Test [32] deals with T15, SIX6 (Homo sapiens, UniProt O95475 114-200).
T15 sequence: T4 sequence with I54L

The target in test [33] is T16, SIX6 (Homo sapiens, UniProt O95475 114-200, T165I).
T16 sequence: T4 sequence with T52I, I54L

Positions count from the first letter of the chain named.

Sequence of SHOX (Homo sapiens, UniProt O15266 103-189) (O15266 103-189): as the sequence (O15266 103-189 R173C) above, with C71R counted along it
Sequence of HOXA4 (Homo sapiens, UniProt Q00056 201-287, R217L) (Q00056 201-287 R217L): as the sequence (Q00056 201-287 W262R) above, with R17L, R62W counted along it
Sequence of HOXB6 (Homo sapiens, UniProt P17509 132-218) (P17509 132-218): as the sequence (P17509 132-218 K202E) above, with E71K counted along it
Sequence of CRX (Homo sapiens, UniProt O43186 26-111) (O43186 26-111): as the sequence (O43186 26-111 E42D) above, with D17E counted along it
Sequence of HOXB9 (Homo sapiens, UniProt P17482 171-250) (P17482 171-250): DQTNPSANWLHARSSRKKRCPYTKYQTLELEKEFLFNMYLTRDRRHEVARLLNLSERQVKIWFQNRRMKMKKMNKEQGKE
Sequence of PROP1 (Homo sapiens, UniProt O75360 56-141, F88S) (O75360 56-141 F88S): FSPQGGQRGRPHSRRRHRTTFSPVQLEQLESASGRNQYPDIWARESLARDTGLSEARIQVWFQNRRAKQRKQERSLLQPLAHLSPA

Turning to CCGCATCC, the binding signal is 7.26 upbm affinity estimate (log intensity, higher = more binding, comparable within an allelic series) with SHOX [1]; 8.27 upbm affinity estimate (log intensity, higher = more binding, comparable within an allelic series) with VENTX [2]; 8.5 upbm affinity estimate (log intensity, higher = more binding, comparable within an allelic series) in the test with HOXB9 [3]; 8.44 upbm affinity estimate (log intensity, higher = more binding, comparable within an allelic series) with VENTX [4]; 8.27 upbm affinity estimate (log intensity, higher = more binding, comparable within an allelic series) with VENTX [5]; 8.49 upbm affinity estimate (log intensity, higher = more binding, comparable within an allelic series) with HOXB9 [6]. For the same sequence, the binding signal was 7.23 upbm affinity estimate (log intensity, higher = more binding, comparable within an allelic series) in the test with SHOX [7]; 6.85 upbm affinity estimate (log intensity, higher = more binding, comparable within an allelic series) with PROP1 [8]; 6.89 upbm affinity estimate (log intensity, higher = more binding, comparable within an allelic series) in the test with PROP1 [9]; 8.51 upbm affinity estimate (log intensity, higher = more binding, comparable within an allelic series) with HOXB9 [10]; 6.67 upbm affinity estimate (log intensity, higher = more binding, comparable within an allelic series) in the test with PROP1 [11].
On to CGAGCGCC, for which the binding signal in the test with SHOX [1] was 7.01 upbm affinity estimate (log intensity, higher = more binding, comparable within an allelic series); with HOXA4 [12], 9.78 upbm affinity estimate (log intensity, higher = more binding, comparable within an allelic series); with HOXA4 [13], 9.82 upbm affinity estimate (log intensity, higher = more binding, comparable within an allelic series); with SHOX [7], 7.09 upbm affinity estimate (log intensity, higher = more binding, comparable within an allelic series); with HOXA4 [14] it was 9.8 upbm affinity estimate (log intensity, higher = more binding, comparable within an allelic series); in the test with HOXA4 [15], 9.91 upbm affinity estimate (log intensity, higher = more binding, comparable within an allelic series).
As to CAGTCGCG, the binding signal with SHOX [1] is 7 upbm affinity estimate (log intensity, higher = more binding, comparable within an allelic series); with CRX [16], 8.23 upbm affinity estimate (log intensity, higher = more binding, comparable within an allelic series); in the test with CRX [17] it was 8.35 upbm affinity estimate (log intensity, higher = more binding, comparable within an allelic series); with SHOX [7] it was 7.2 upbm affinity estimate (log intensity, higher = more binding, comparable within an allelic series); with CRX [18], 8.3 upbm affinity estimate (log intensity, higher = more binding, comparable within an allelic series).
For the sequence GCTCCGAC, the binding signal is 7.2 upbm affinity estimate (log intensity, higher = more binding, comparable within an allelic series) in the test with SHOX [1]; 8.1 upbm affinity estimate (log intensity, higher = more binding, comparable within an allelic series) with VENTX [2]; 8.29 upbm affinity estimate (log intensity, higher = more binding, comparable within an allelic series) with VENTX [4]; 8.19 upbm affinity estimate (log intensity, higher = more binding, comparable within an allelic series) with VENTX [5]; 9.12 upbm affinity estimate (log intensity, higher = more binding, comparable within an allelic series) with HOXB6 [19]; 7.25 upbm affinity estimate (log intensity, higher = more binding, comparable within an allelic series) with SHOX [7]. In addition, the binding signal with HOXB6 [20] is 9.05 upbm affinity estimate (log intensity, higher = more binding, comparable within an allelic series).
In the case of AATATCGA, the binding signal in the test with SHOX [1] was 8.49 upbm affinity estimate (log intensity, higher = more binding, comparable within an allelic series).
Turning to CAGGGAGG, the binding signal in the test with SHOX [1] is 6.88 upbm affinity estimate (log intensity, higher = more binding, comparable within an allelic series); with HOXA4 [12], 9.65 upbm affinity estimate (log intensity, higher = more binding, comparable within an allelic series); with HOXB6 [19] it was 8.81 upbm affinity estimate (log intensity, higher = more binding, comparable within an allelic series); with HOXA4 [13], 9.79 upbm affinity estimate (log intensity, higher = more binding, comparable within an allelic series); in the test with SHOX [7] it was 7 upbm affinity estimate (log intensity, higher = more binding, comparable within an allelic series); with HOXA4 [14] it was 9.91 upbm affinity estimate (log intensity, higher = more binding, comparable within an allelic series). Further, the binding signal with HOXA4 [15] was 9.86 upbm affinity estimate (log intensity, higher = more binding, comparable within an allelic series); with HOXB6 [20] it was 8.85 upbm affinity estimate (log intensity, higher = more binding, comparable within an allelic series).
In the case of CGGATTAG, the binding signal is 8.9 upbm affinity estimate (log intensity, higher = more binding, comparable within an allelic series) in the test with SHOX [1]; 13.6 upbm affinity estimate (log intensity, higher = more binding, comparable within an allelic series) with CRX [16]; 13.7 upbm affinity estimate (log intensity, higher = more binding, comparable within an allelic series) with CRX [17]; 13.2 upbm affinity estimate (log intensity, higher = more binding, comparable within an allelic series) in the test with PITX2; 13.4 upbm affinity estimate (log intensity, higher = more binding, comparable within an allelic series) in the test with CRX [18].
Take CCGGCCAC: the binding signal is 7.3 upbm affinity estimate (log intensity, higher = more binding, comparable within an allelic series) with SHOX [1]; 8.84 upbm affinity estimate (log intensity, higher = more binding, comparable within an allelic series) in the test with SIX6 [21]; 8.77 upbm affinity estimate (log intensity, higher = more binding, comparable within an allelic series) with SIX6 [22]; 8.85 upbm affinity estimate (log intensity, higher = more binding, comparable within an allelic series) in the test with SIX6 [23]; 8.87 upbm affinity estimate (log intensity, higher = more binding, comparable within an allelic series) in the test with SIX6 [24]; 8.86 upbm affinity estimate (log intensity, higher = more binding, comparable within an allelic series) with SIX6 [25]. Besides, the binding signal with SIX6 [26] was 8.73 upbm affinity estimate (log intensity, higher = more binding, comparable within an allelic series); in the test with SIX6 [27] it was 8.81 upbm affinity estimate (log intensity, higher = more binding, comparable within an allelic series); in the test with SIX6 [28], 8.89 upbm affinity estimate (log intensity, higher = more binding, comparable within an allelic series); in the test with SIX6 [29], 8.81 upbm affinity estimate (log intensity, higher = more binding, comparable within an allelic series); in the test with SIX6 [30] it was 8.81 upbm affinity estimate (log intensity, higher = more binding, comparable within an allelic series); with SHOX [7], 7.14 upbm affinity estimate (log intensity, higher = more binding, comparable within an allelic series). Besides, the binding signal with SIX6 [31] is 8.82 upbm affinity estimate (log intensity, higher = more binding, comparable within an allelic series); in the test with SIX6 [32] it was 8.74 upbm affinity estimate (log intensity, higher = more binding, comparable within an allelic series); with SIX6 [33], 8.83 upbm affinity estimate (log intensity, higher = more binding, comparable within an allelic series).
For ATTATCCA, the binding signal with SHOX [1] was 9.69 upbm affinity estimate (log intensity, higher = more binding, comparable within an allelic series).
